From PubChem BioAssay (Tox21) come the findings set out here.

Experiment [1] can be described thus: Nuclear factor erythroid 2-related factor 2/antioxidant responsive element (Nrf2/ARE) small molecule agonists: qHTS cell viability counter screen in human keratinocytes (AID 1919968; active means well fitted curve in the direction sought with a large enough effect in the repeat runs; an effect the other way counts as inactive or inconclusive; further: nearly all actives have a fitted effect of over 55% in size; further: potency means the concentration at half of the fitted maximal effect). In outline: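 CellTiter-Fluor fluorescence, read 1 h after reagent, gave viability in the same wells as the ARE-luciferase assay. KeratinoSens cells (1,500/well) had 23 h compound exposure at 37 C/5% CO2 following 5 h plating.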

The nature of experiment [2]: Nuclear factor erythroid 2-related factor 2/antioxidant responsive element (Nrf2/ARE) small molecule agonists: luciferase reporter gene qHTS assay in human keratinocytes (AID 1919969). Further: nearly all actives have a fitted effect of over 35% in size. Further: potency means the concentration at half of the fitted maximal effect.
The target of experiment [3] is Gonadotropin-releasing hormone receptor (Homo sapiens) (UniProt P30968). Nature of the experiment: Human gonadotropin-releasing hormone receptor (GnRHR) small molecule agonists, calcium flux assay in GnRHR-HEK293 cells (AID 1920063). Further: nearly all actives have a fitted effect of over 35% in size. In outline: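 Agonist mode: compounds at 15 concentrations, in triplicate, went onto calcium dye-loaded GnRHR-HEK293 cells. Intracellular calcium was then followed as 480/540 nm fluorescence at 1 s intervals over 3 min.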
Gonadotropin-releasing hormone receptor (Homo sapiens), sequence (P30968 whole entry, looked up): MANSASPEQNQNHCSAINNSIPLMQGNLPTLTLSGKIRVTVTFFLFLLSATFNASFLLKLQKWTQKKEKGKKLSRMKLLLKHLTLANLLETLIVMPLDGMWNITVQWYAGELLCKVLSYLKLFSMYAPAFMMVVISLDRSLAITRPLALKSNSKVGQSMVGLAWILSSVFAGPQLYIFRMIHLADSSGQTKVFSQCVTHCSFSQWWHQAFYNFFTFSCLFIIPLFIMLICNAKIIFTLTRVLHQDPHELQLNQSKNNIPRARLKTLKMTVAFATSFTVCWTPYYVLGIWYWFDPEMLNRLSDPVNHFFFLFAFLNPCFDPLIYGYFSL
A general note: A change in cytosolic calcium serves as a functional read-out for many receptors and channels.

Experiment [4] addresses KiSS-1 receptor (Homo sapiens) (UniProt Q969F8). In words: Human kisspeptin (KISS1R) small molecule agonists, calcium flux assay in KISS1R-HEK293 cells (AID 1920064; active means well fitted curve in the direction sought with a large enough effect in the repeat runs; an effect the other way counts as inactive or inconclusive). A digest of the protocol:
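Agonist mode: intracellular calcium rise tracked at 1 s intervals over 3 min (480/540 nm) immediately after compound addition to dye-loaded KISS1R-HEK293 stable cells. Each compound tested at 15 concentrations in triplicate.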

Experiment [5] can be described thus: G protein-coupled receptor (GPCR) small molecule agonists, calcium flux assay: HEK293 wild type cell line counter screen (AID 1920065). In outline: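 Calcium flux counter screen: compound added in agonist mode at 15 concentrations in triplicate to dye-loaded parental HEK293 cells. Fluorescence (480/540) read kinetically for 3 min; ATP served as positive control.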

Experiment [6] in a line: p53 small molecule agonists, cell-based qHTS assay with human liver microsomes: qHTS cell viability counter screen (AID 1963579). Further: nearly all actives have a fitted effect of over 45% in size. Further: potency means the concentration at half of the fitted maximal effect. In outline:
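Metabolically activated exposure: compounds, human liver microsomes and NADPH (0.5 mg/mL final apiece) were added to p53RE-bla cells seeded 5 h earlier, left 16 h at 37 C, and then assessed for viability by CellTiter-Glo luminescence.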

Experiment [7] in a line: p53 small molecule agonists, cell-based qHTS assay with rat liver microsomes: qHTS cell viability counter screen (AID 1963580). Further: nearly all actives have a fitted effect of over 45% in size. A digest of the protocol: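 Cytotoxicity counter screen: intracellular ATP read by CellTiter-Glo luminescence in the p53 reporter wells. HCT-116 p53RE-bla cells were treated for 16 h at 37 C alongside rat liver microsomes and NADPH, each 0.5 mg/mL final.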
Background: In qHTS, concentration-response curves come from the screen itself.

A short description of experiment [8]: p53 small molecule agonists, cell-based qHTS assay: qHTS cell viability counter screen (AID 1963581). Further: nearly all actives have a fitted effect of over 45% in size. Further: potency means the concentration at half of the fitted maximal effect. A digest of the protocol:
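Counter screen read by CellTiter-Glo luminescence (ATP content, 30 min at room temperature), run in the same wells as the beta-lactamase reporter read. HCT-116 p53RE-bla cells saw compounds for 16 h at 37 C.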

In experiment [9] the target is 5-hydroxytryptamine receptor 2A (Homo sapiens) (UniProt P28223). Nature of the experiment: 5-hydroxytryptamine receptor 2A (HTR2A) small molecule antagonists, cell-based qHTS assay (AID 1963586). Further: nearly all actives have a fitted effect of over 45% in size. A digest of the protocol: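 CHO cells stably expressing human HTR2A were plated for 18 h at 37 C, then loaded with calcium dye for 1 h. Compounds were preincubated 5 min at room temperature before DOI (4 nM solution) was added. Kinetic fluorescence was read for 3 min.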
5-hydroxytryptamine receptor 2A (Homo sapiens), sequence (P28223 whole entry, looked up): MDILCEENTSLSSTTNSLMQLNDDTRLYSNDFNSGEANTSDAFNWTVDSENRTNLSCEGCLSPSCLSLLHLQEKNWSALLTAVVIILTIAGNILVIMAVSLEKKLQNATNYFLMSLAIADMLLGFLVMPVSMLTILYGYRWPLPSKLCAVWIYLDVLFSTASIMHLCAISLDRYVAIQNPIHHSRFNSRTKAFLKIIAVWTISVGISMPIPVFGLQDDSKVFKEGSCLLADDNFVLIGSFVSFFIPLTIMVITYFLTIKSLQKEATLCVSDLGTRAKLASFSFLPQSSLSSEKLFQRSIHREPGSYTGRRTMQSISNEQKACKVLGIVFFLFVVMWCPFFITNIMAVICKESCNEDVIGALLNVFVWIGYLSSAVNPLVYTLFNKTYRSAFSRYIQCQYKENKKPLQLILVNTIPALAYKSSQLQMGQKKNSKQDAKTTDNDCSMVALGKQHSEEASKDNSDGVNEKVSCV

Experiment [10] has the same target. Nature of the experiment: 5-hydroxytryptamine receptor 2A (HTR2A) small molecule agonists, cell-based qHTS assay (AID 1963587). Further: nearly all actives have a fitted effect of over 30% in size. Further: potency means the concentration at half of the fitted maximal effect. A digest of the protocol: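 Kinetic calcium-flux fluorescence (2 min, 1 sec intervals) after compound addition in agonist mode. HTR2A-CHO cells were cultured 18 h, then dye-loaded 1 h at 37 C.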
Experiment [11] addresses Muscarinic acetylcholine receptor M1 (Homo sapiens) (UniProt P11229). In words: Cholinergic receptor muscarinic 1 (CHRM1) small molecule antagonists, cell-based qHTS assay (AID 1963588). Further: nearly all actives have a fitted effect of over 40% in size. Further: potency means the concentration at half of the fitted maximal effect. A digest of the protocol:
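Compounds were tested at 15 concentrations in three independent runs. Dye-loaded CHRM1-CHO cells were exposed 5 min at room temperature before stimulation by acetylcholine added at 50nM. Intracellular calcium was read kinetically on FDSS for 3 min.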

Experiment [12] has the same target. Nature of the experiment: Cholinergic receptor muscarinic 1 (CHRM1) small molecule agonists, cell-based qHTS assay (AID 1963589). Further: nearly all actives have a fitted effect of over 35% in size. In outline: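 Agonist-mode calcium-flux screen: compounds at 15 concentrations, three independent runs, were pin-transferred onto dye-loaded human CHRM1-CHO cells. Fluorescence was then recorded kinetically every second over minutes.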

A short description of experiment [13]: cAMP Responsive Elements (CRE) small molecule agonists, cell-based qHTS assay (AID 1963590). In outline:
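Agonist mode: compound added to CRE-bla HEK 293T cells (2,000/well, 18 h after plating) for 3 h at 37 C/5% CO2. Reporter activity detected via FRET beta-lactamase substrate, 2 h room-temperature loading.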

Experiment [14] in a line: cAMP Responsive Elements (CRE) small molecule antagonists, cell-based qHTS assay (AID 1963591; active means well fitted inhibition curve with a large enough effect in the signal ratio in the repeat runs, not every such curve was filed as active; the % refers to the signal ratio). A digest of the protocol:
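Antagonist mode: compounds are added alongside the adenylyl cyclase activator NKH477 (0.25 uM final) to CRE-bla HEK293T cells for 3 h. LiveBLAzer FRET substrate, 2 h at room temperature, reports bla expression.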

Experiment [15] has as its target Beta-2 adrenergic receptor (Homo sapiens) (UniProt P07550). In words: Adrenergic beta2 receptor (ADRB2) small molecule antagonists, cell-based qHTS assay (AID 1963592). Further: series mostly up to about 92 µM; nearly all actives have a fitted effect of over 50% in size. In outline:
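Assay format: CHO-ADRB2 cells, 18-20hr seeding at 37C/5% CO2, then compound plus 1nM isoproterenol agonist mix for 0.5hr RT. Homogeneous time-resolved fluorescence cAMP detection after 1hr, expressed as 665/615 nm ratio.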

Experiment [16] shares this target. Nature of the experiment: Adrenergic beta2 receptor (ADRB2) small molecule agonists, cell-based qHTS assay (AID 1963593).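 Further: CHO cells stably overexpressing human ADRB2.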 In outline:
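CHO cells stably over-expressing ADRB2 were plated overnight at 37C, then dosed with compounds plus a stimulation mix containing 100uM IBMX and 25uM Ro-20-1724 for 0.5hr at room temperature. cAMP was measured by HTRF competition, 1hr.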

Experiment [17] concerns the target D(2) dopamine receptor (Homo sapiens) (UniProt P14416). In words: Dopamine D2 receptor (DRD2) small molecule agonists, cell-based qHTS assay (AID 1963594). Further: nearly all actives have a fitted effect of over 35% in size. A digest of the protocol:
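cAMP accumulation in DRD2-HEK293 cells measured by HTRF after 1 h detection; compounds added 10 min before NKH477 (200nM […]) forskolin-analogue stimulation, 30 min at room temperature, with Ro20-1724 present at 0.1 mM final.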

The target is the same in experiment [18]. In words: Dopamine D2 receptor (DRD2) small molecule antagonists, cell-based qHTS assay (AID 1963595; active means well fitted inhibition curve with a large enough effect in the signal ratio in the repeat runs, with a control signal flat; the % refers to the signal ratio; further: potency means the concentration at half of the fitted maximal effect). In outline: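 HEK293 cells stably expressing DRD2 were preincubated with 0.1 mM Ro20-1724, then with compound for 10 min at room temperature. Cells were stimulated with 200 nM NKH477 plus 12 nM quinpirole for 30 min, and cAMP was read by HTRF.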
The nature of experiment [19]: p53 small molecule agonists, cell-based qHTS assay (AID 1963582; active means well fitted activation curve with a large enough effect in the signal ratio in the repeat runs, not every such curve was filed as active; the % refers to the signal ratio). In outline:
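Read-out is beta-lactamase FRET fluorescence after 2 h at room temperature with LiveBLAzer B/G substrate. p53 response element-bla cells were treated 16 h at 37 C with compounds in DMSO, added 5 h after seeding.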

A short description of experiment [20]: p53 small molecule agonists, cell-based qHTS assay with rat liver microsomes (AID 1963578). In outline: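 Agonist mode in p53RE-bla reporter cells, with compounds co-incubated 16 h at 37 C alongside 0.5 mg/mL rat liver microsomes and 0.5 mg/mL NADPH (final), followed by a 2 h LiveBLAzer detection step.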

Several values for one entry are separate records, joined by “and”; a condition that tells them apart may be missing. Equal entries are not always repeated. Inconclusive results are not listed. More than one record can exist for a structure, and the calls need not agree. Activity calls are given as the source filed them. Unless noted, the call rests on the fitted dose curve.

D(2) dopamine receptor (Homo sapiens), sequence (P14416 whole entry, looked up): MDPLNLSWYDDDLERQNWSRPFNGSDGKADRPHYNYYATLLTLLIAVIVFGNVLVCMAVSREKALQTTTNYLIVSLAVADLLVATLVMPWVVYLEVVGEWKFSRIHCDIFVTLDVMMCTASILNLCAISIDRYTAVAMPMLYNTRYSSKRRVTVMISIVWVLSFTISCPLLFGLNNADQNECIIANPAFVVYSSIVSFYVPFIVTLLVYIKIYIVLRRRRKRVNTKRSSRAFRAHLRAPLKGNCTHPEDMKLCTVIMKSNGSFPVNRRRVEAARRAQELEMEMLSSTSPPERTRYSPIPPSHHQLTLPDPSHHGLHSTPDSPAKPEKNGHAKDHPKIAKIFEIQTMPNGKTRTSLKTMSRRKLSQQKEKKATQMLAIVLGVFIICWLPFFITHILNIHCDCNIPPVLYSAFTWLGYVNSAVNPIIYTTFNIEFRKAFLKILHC
Beta-2 adrenergic receptor (Homo sapiens), sequence (P07550 whole entry, looked up): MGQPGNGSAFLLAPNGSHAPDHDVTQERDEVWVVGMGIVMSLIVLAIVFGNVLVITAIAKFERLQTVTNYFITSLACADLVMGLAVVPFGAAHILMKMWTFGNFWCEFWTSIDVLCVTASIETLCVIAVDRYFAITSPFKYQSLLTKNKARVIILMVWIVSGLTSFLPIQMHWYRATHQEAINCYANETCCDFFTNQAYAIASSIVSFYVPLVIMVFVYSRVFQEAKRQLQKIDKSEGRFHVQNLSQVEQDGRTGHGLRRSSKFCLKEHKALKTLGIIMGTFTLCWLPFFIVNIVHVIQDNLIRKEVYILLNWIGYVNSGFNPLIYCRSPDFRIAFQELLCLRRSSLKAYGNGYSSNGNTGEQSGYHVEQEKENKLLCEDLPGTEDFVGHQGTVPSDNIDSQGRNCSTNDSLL
KiSS-1 receptor (Homo sapiens), sequence (Q969F8 whole entry, looked up): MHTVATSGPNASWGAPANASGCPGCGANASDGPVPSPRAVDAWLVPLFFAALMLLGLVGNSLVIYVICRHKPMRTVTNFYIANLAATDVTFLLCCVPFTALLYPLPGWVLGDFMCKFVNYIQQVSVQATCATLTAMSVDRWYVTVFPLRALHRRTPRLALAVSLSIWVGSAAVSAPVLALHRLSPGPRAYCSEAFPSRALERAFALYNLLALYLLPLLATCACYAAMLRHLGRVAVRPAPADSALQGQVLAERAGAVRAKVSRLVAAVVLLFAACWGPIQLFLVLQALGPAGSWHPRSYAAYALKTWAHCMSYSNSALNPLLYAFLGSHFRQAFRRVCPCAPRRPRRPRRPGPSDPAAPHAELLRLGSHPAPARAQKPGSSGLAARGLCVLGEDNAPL
Muscarinic acetylcholine receptor M1 (Homo sapiens), sequence (P11229 whole entry, looked up): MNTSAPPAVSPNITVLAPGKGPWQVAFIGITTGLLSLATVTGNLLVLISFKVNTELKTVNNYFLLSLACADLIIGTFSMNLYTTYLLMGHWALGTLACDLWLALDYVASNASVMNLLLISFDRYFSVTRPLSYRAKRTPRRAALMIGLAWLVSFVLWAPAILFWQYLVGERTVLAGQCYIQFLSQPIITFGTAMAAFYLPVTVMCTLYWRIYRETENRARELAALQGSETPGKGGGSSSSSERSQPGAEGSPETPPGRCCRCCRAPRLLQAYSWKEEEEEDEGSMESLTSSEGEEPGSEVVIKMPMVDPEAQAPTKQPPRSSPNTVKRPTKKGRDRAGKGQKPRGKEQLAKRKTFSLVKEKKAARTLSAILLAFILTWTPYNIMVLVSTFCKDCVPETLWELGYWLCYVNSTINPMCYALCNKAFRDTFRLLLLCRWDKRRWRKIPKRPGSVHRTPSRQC

On to `CC(=O)/C=C/c1ccccc1`, for which the Potency entry in experiment [1], in [3], in [4], in experiment [5], in experiment [6] and in [7] was “inactive” throughout. In addition, the Potency result in [8], in experiment [9], in [10], in [11], in [12] and in experiment [13] was “inactive” each time. In addition, the Potency entry in experiment [14], in experiment [15], in experiment [16], in experiment [17] and in [18] was “inactive” each time. Further, the Potency in experiment [2] was 60 µM (active) and inactive.

For the molecule `O=C1CCCO1`, the Potency entry in experiment [1], in experiment [2], in experiment [3], in experiment [4], in experiment [5] and in experiment [6] was “inactive” each time. Further, the Potency result in experiment [7], in experiment [8], in experiment [19], in experiment [9], in experiment [12] and in experiment [13] was “inactive” each time. For the same molecule, the Potency result in experiment [17] and in experiment [18] was “inactive” throughout. Also, in [11], the Potency is 14.6 µM (active) and inactive.

For the molecule `CC(C)COC(=O)c1ccccc1C(=O)OCC(C)C`, the Potency result in [1], in [2], in [3], in experiment [4], in experiment [5] and in [6] was “inactive” throughout. In addition, the Potency entry in experiment [7], in [8], in experiment [9], in experiment [11], in experiment [12] and in experiment [13] was “inactive” each time. Further, the Potency result in [14], in [15], in experiment [16], in experiment [17] and in [18] was “inactive” in each case. Further, the Potency in experiment [10] is 5.5 µM (active) and inactive.

`CC(C)=C[C@@H]1[C@@H](C(=O)OCc2coc(Cc3ccccc3)c2)C1(C)C`: the Potency result in experiment [1], in experiment [2], in experiment [3], in experiment [4], in experiment [5] and in [6] was “inactive” in each case. For the same molecule, the Potency entry in experiment [7], in [8], in experiment [9], in experiment [10], in experiment [11] and in experiment [12] was “inactive” throughout. Besides, the Potency result in experiment [13], in experiment [14], in [15], in experiment [16], in [17] and in experiment [18] was “inactive” throughout.

Turning to `O=[N+]([O-])/N=C1\NCCN1Cc1ccc(Cl)nc1`, the Potency entry in experiment [1], in experiment [2], in experiment [3], in experiment [4], in experiment [5] and in [6] was “inactive” in each case. Besides, the Potency entry in experiment [7], in [8], in experiment [9], in experiment [10], in [11] and in [12] was “inactive” each time. Also, the Potency result in experiment [13], in [14], in experiment [15], in experiment [16], in experiment [17] and in [18] was “inactive” in each case.

Regarding `CNC(=O)Oc1cccc2c1OC(C)(C)C2`, the Potency result in experiment [1], in experiment [2], in experiment [3], in experiment [4], in experiment [5] and in [6] was “inactive” throughout. Moreover, the Potency entry in [7], in experiment [8], in experiment [19], in [9], in experiment [10] and in experiment [11] was “inactive” each time. Besides, the Potency entry in experiment [12], in [13], in experiment [14], in experiment [15], in experiment [16] and in experiment [17] was “inactive” throughout. Besides, the Potency result in experiment [18] is “inactive”.

Regarding `CC(C)(c1ccccc1)c1ccc(O)c(C(C)(C)c2ccccc2)c1`, the Potency was 13.6 µM (active) and 30.6 µM (active) in experiment [1]; “inactive and 7.7 µM (active)” in experiment [2]; 40.4 µM (active) and inactive in experiment [6]; 14.3 µM (active) and 45.8 µM (active) in experiment [8]; 54 µM (active) in experiment [18]. Further, the Potency entry in experiment [3], in experiment [4], in experiment [5], in experiment [20], in experiment [10] and in experiment [11] was “inactive” in each case. Moreover, the Potency result in [12] and in experiment [17] was “inactive” each time.

Take `CNC(=O)O/N=C(\SC)C(=O)N(C)C`: the Potency entry in experiment [1], in experiment [2], in experiment [3], in experiment [4], in experiment [5] and in [6] was “inactive” in each case. Further, the Potency result in experiment [7], in [8], in experiment [19], in experiment [9], in [10] and in experiment [11] was “inactive” each time. Also, the Potency result in [12], in experiment [13], in experiment [14], in experiment [15], in experiment [16] and in [17] was “inactive” in each case. The Potency entry in experiment [18] is “inactive”.
